Among the data in PubChem BioAssay (EPA / NIEHS) are outcome and AC50 values, retold here.

Results filed as inconclusive are left out. Activity calls are given as the source filed them. Rule for the calls: active = hit-call score of the fitted dose curve at least 0.9, where 1 is the maximum; inconclusive = response in the unintended direction; inactive = score below 0.9.

human Protein Tyrosine Phosphatase Receptor Type C (PTPRC), PTPRC (gene 5788), sequence (P08575 whole entry, looked up): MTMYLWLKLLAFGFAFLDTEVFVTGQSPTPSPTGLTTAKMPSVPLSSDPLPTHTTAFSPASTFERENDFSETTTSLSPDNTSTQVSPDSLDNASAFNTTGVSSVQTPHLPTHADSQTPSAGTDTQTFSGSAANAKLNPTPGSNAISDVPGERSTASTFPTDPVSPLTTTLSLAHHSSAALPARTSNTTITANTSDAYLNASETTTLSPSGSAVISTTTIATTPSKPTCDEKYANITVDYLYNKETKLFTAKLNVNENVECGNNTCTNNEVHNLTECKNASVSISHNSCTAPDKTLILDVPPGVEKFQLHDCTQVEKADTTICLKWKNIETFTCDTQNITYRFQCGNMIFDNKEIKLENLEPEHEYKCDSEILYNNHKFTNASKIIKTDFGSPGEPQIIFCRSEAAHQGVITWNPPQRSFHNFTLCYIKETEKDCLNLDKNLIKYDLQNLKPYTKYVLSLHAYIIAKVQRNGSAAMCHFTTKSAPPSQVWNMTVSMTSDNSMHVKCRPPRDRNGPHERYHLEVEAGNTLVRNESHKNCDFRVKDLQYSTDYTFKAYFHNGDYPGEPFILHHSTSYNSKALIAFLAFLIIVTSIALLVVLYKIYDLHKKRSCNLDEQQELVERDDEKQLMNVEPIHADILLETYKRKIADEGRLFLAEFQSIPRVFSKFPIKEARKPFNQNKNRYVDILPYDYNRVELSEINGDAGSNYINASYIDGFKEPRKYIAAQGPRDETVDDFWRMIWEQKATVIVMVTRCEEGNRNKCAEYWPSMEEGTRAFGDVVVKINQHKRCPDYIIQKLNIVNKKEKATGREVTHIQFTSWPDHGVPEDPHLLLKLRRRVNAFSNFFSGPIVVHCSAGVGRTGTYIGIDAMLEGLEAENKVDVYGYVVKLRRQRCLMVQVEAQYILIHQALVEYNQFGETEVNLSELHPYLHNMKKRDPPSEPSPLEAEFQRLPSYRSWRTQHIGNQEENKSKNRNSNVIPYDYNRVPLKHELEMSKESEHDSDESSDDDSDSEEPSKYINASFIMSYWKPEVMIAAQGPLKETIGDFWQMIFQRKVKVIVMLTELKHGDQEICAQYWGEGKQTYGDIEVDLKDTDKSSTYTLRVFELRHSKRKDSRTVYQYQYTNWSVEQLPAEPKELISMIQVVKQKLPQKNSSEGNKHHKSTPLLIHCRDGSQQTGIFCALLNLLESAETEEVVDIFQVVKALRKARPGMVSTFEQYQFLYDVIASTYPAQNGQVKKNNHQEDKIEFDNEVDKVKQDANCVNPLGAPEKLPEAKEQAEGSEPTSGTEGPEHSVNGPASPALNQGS
human Phosphatase and Tensin Homolog (PTEN), PTEN (gene 5728), sequence (P60484 whole entry, looked up): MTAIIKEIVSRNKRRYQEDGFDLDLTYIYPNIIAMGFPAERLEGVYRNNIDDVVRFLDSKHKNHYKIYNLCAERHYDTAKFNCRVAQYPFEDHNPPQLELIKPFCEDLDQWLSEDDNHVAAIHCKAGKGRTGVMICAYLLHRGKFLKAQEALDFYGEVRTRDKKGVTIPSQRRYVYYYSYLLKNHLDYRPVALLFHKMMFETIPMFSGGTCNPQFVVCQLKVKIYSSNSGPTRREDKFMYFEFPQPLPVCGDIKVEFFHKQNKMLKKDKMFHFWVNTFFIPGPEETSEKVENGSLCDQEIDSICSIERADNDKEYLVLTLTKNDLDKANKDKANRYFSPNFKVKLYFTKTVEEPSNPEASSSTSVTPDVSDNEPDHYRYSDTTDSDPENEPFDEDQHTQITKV
rat Monoamine Oxidase, MAO-B, Central (MAOBC), Maob (gene 25750), sequence (P19643 whole entry, looked up): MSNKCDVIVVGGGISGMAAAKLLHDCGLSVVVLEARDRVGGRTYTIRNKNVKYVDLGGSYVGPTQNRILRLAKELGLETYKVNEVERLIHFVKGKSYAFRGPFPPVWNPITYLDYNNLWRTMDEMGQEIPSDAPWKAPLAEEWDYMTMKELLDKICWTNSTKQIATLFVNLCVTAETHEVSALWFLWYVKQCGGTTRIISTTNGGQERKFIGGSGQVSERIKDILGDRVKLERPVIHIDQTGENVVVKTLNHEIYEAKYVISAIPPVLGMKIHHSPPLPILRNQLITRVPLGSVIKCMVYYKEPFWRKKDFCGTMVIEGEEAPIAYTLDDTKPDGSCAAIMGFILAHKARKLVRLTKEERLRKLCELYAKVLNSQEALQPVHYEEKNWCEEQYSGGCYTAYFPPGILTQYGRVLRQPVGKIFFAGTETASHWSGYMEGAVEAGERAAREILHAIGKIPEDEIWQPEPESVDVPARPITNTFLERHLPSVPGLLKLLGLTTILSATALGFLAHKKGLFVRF

One assay concerns the target human Phosphatase and Tensin Homolog (PTEN), PTEN (gene 5728) (UniProt P60484). As to the kind of experiment: NVS_ENZ_hPTEN: NovaScreen (NVS) Enzymatic Assay for human Phosphatase and Tensin Homolog (PTEN) (AID 2283203). An outline of the steps: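 Cell-free recombinant human PTEN with fluorescent substrate; product separated by electrophoretic mobility shift and read by fluorescence 1 h after dosing. Primary screen in duplicate at 25 uM, actives followed in concentration series versus DMSO.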
As to `CN(CCOc1ccc(CC2SC(=O)NC2=O)cc1)c1ccccn1` (stereo unspecified), the outcome was inactive. On to `CCOC(C=C(C)CCC=C(C)C)OCC`, for which the compound was called inactive. For the compound `CCC(=O)OCC=Cc1ccccc1`, the outcome was inactive.

With `NC(=O)c1ccccc1Cl`, the result was inactive.

`Nc1ccc(S(=O)(=O)Nc2nccs2)cc1`: the result was inactive. Consider `CCCCCCCCCCCCCCCC`, for which the compound was called inactive.

Take `CCCCOCC`: the concentration at half-maximal activity (AC50) is 37 µM (active).

On to `Cc1ccc2ncccc2c1`, for which the compound was classed as inactive. For the compound `CC(c1cc(C(C)(C)C)cc(C(C)(C)C)c1O)c1cc(C(C)(C)C)cc(C(C)(C)C)c1O`, the half-maximal activity concentration (AC50) was 5.29 µM (active). Still for that read-out and setting: in the case of `C#CC(O)CCC` (stereo unspecified) it was 25 µM (active). On to `CO[Si](OC)(c1ccccc1)c1ccccc1`, for which the result was inactive. Regarding `Cc1cccc2c1ccc1ccccc12`, the AC50 is 13.8 µM (active).

Regarding `CCCCCCCCCCc1ccccc1`, the outcome was inactive.

Another assay concerns the target human Protein Tyrosine Phosphatase Receptor Type C (PTPRC), PTPRC (gene 5788) (UniProt P08575). As to the kind of experiment: NVS_ENZ_hPTPRC: NovaScreen (NVS) Enzymatic Assay for human Protein Tyrosine Phosphatase Receptor Type C (PTPRC) (AID 2283212). An outline of the steps: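 Yeast-extracted human PTPRC used in a cell-free colorimetric enzyme activity read-out, 1 h after dosing. Primary screen in duplicate at 25 uM; actives rerun in concentration-response up to 50 uM, DMSO as baseline.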
`CCCCCCOCCO`: the result was inactive. For `C[C@@H]1C[C@H]2[C@@H]3CCC4=CC(=O)C=C[C@]4(C)[C@@]3(F)[C@@H](O)C[C@]2(C)[C@@]1(O)C(=O)COP(=O)(O)O`, the AC50 was 15.3 µM (active). The same measure, in the same setting: the value for `Nc1nc2ncc(CNc3ccc(C(=O)N[C@@H](CCC(=O)O)C(=O)O)cc3)nc2c(=O)[nH]1` was 15.8 µM (active); that for `Nc1ccc(Nc2ccccc2)cc1` was 19.1 µM (active); that for `COC(=O)[C@H]1[C@H]2C[C@@H]3c4[nH]c5cc(OC)ccc5c4CCN3C[C@H]2C[C@@H](OC(=O)c2cc(OC)c(OC)c(OC)c2)[C@@H]1OC` was 21.1 µM (active).

Consider `CCCCCCC(=O)OCC`, for which the result was inactive. Regarding `Cc1c(C(=O)O)c(O)cc2c1C(=O)c1c(O)c([C@@H]3O[C@H](CO)[C@@H](O)[C@H](O)[C@H]3O)c(O)c(O)c1C2=O`, the concentration at half-maximal activity (AC50) is 11.7 µM (active). In the case of `OC12N=C(c3ccccc3)SC1Cc1cc(Cl)ccc12` (stereo unspecified), the AC50 was 21.3 µM (active). Take `ClC1=C(Cl)C(Cl)(Cl)C(Cl)=C1Cl`: the concentration at half-maximal activity (AC50) was 10.9 µM (active). The same measure, in the same setting: the value for `Nc1nc(N)c2nc(CNc3ccc(C(=O)N[C@@H](CCC(=O)O)C(=O)O)cc3)cnc2n1` was 14.5 µM (active). For the compound `CCCC[C@H]1CN(CC2CCOCC2)C(=O)OC12CCN(C1(C)CCN(C(=O)c3c(C)ncnc3C)CC1)CC2`, the compound was classed as inactive. Regarding `NC(=O)NN=Cc1ccc([N+](=O)[O-])o1`, the AC50 was 11.3 µM (active).

With `CC(C)CCO`, the outcome was inactive.

The target of another assay is human Tyrosine Protein Kinase Receptor Tie-2 (Tie2), TEK (gene 7010) (UniProt Q02763). As to the kind of experiment: NVS_ENZ_hTie2: NovaScreen (NVS) Enzymatic Assay for human Tyrosine Protein Kinase Receptor Tie-2 (Tie2) (AID 2283225). An outline of the steps: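 Recombinant human Tie2 kinase activity was read cell-free by fluorescence with electrophoretic mobility shift, 1 hour after dosing. The screen used 25 uM in duplicate, then concentration-response up to 50 uM. Signal loss was scored against DMSO.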
human Tyrosine Protein Kinase Receptor Tie-2 (Tie2), TEK (gene 7010), sequence (Q02763 whole entry, looked up): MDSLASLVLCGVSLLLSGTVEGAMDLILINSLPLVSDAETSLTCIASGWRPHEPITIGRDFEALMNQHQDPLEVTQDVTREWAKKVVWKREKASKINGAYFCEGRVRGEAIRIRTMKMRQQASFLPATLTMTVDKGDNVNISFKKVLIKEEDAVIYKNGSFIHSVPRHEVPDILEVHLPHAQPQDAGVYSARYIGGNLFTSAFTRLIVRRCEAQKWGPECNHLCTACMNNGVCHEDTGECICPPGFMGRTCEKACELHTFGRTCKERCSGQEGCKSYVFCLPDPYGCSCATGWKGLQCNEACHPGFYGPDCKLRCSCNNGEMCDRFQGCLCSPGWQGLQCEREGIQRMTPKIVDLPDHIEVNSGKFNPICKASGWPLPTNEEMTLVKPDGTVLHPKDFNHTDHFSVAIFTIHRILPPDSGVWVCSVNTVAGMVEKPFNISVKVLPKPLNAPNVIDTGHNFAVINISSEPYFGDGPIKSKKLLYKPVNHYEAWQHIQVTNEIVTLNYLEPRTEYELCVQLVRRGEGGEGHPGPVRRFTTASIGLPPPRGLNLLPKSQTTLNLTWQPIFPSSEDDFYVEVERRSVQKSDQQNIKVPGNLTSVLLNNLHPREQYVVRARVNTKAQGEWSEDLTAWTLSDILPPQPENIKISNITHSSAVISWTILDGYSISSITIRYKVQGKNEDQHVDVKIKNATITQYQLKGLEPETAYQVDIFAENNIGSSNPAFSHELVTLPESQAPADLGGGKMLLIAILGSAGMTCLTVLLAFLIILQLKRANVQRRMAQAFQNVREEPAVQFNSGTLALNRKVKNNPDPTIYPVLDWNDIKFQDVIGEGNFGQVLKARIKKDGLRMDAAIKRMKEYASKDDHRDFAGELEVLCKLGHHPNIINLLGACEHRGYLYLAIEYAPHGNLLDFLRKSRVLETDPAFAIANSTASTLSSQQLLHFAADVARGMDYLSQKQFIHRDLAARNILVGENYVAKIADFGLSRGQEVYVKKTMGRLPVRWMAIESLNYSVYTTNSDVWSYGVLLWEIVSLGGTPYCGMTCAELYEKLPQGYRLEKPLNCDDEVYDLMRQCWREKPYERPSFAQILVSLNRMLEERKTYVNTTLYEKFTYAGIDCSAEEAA
As for `CC(=O)OCCC(C)C`, the outcome was inactive. The same measure, in the same setting: in the case of `CCCCOC(=O)CCCCC(=O)OCCCC` it was “inactive”. Still for that read-out and setting: the value for `C[C@]12C=CC(=O)C=C1CC[C@H]1[C@@H]3C[C@@H](O)[C@](O)(C(=O)CO)[C@@]3(C)C[C@H](O)[C@@]12F` was “inactive”; that for `Cc1ccc2ncccc2c1` was “inactive”. Turning to `CCCN(CCC)c1c([N+](=O)[O-])cc(C(F)(F)F)c(N)c1[N+](=O)[O-]`, the call was inactive.

Turning to `COc1ccc(/C=C/S(=O)(=O)NC(=O)c2ccc(C)cc2Cl)cc1`, the call was inactive.

A further assay relates to rat Monoamine Oxidase, MAO-A, Peripheral (MAOAP), gene 29253. As to the kind of experiment: NVS_ENZ_rMAOAP: NovaScreen (NVS) Enzymatic Assay for rat Monoamine Oxidase, MAO-A, Peripheral (MAOAP) (AID 2283237). An outline of the steps:
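Rat liver mitochondrial membranes served as the MAO-A source, with enzyme activity measured by radiometric scintillation counting 1.17 hours after dosing. Loss of signal was fitted against DMSO; primary screen used 25 uM in duplicate, follow-up used concentration series.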
For `CC(C)C(=O)Nc1ccc([N+](=O)[O-])c(C(F)(F)F)c1`, the half-maximal activity concentration (AC50) is 10.4 µM (active).

Turning to `CCCOC(=O)NCCCN(C)C`, the outcome was inactive. `O=NO`: the half-maximal activity concentration (AC50) is 33.9 µM (active). Take `Cc1cc(SC2=C(O)C[C@@](CCc3ccc(N)cc3)(C(C)C)OC2=O)c(C(C)(C)C)cc1CO`: the outcome was inactive. With `CCn1nc(C)c2c1C(=O)NCC(c1ccc(O)cc1)=N2`, the AC50 is 5.25 µM (active). For the compound `Nc1cccc(N)c1`, the call was inactive. As for `Cc1c(C(=O)O)c(O)cc2c1C(=O)c1c(O)c([C@@H]3O[C@H](CO)[C@@H](O)[C@H](O)[C@H]3O)c(O)c(O)c1C2=O`, the call was inactive. The same measure, in the same setting: the value for `CCCN(CCC)c1c([N+](=O)[O-])cc(C(F)(F)F)c(N)c1[N+](=O)[O-]` was “inactive”. For the compound `Nc1nc(N)c2nc(CNc3ccc(C(=O)N[C@@H](CCC(=O)O)C(=O)O)cc3)cnc2n1`, the AC50 was 38.7 µM (active).

On to `C[C@]12CC[C@@H]3c4ccc(O)cc4CC[C@H]3[C@@H]1CCC2=O`, for which the compound was called inactive. Turning to `O=c1ccc2ccccc2o1`, the concentration at half-maximal activity (AC50) is 6.56 µM (active).

Another assay deals with rat Monoamine Oxidase, MAO-B, Central (MAOBC), Maob (gene 25750) (UniProt P19643). As to the kind of experiment: NVS_ENZ_rMAOBC: NovaScreen (NVS) Enzymatic Assay for rat Monoamine Oxidase, MAO-B, Central (MAOBC) (AID 2283238). The essentials:
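MAO-B activity in rat brain tissue preparation, cell-free, measured radiometrically by scintillation counting 1.17 h after dosing. Screened in duplicate at 25 uM; actives then in concentration-response up to 50 uM. Loss of signal versus DMSO scored.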
Take `Nc1ccc(Nc2ccccc2)cc1`: the AC50 was 10.4 µM (active). Still for that read-out and setting: in the case of `CCCCCCCCCCCC[N+](C)(C)C` it was 9.12 µM (active); in that of `O=c1ccc2ccccc2o1`, 12.5 µM (active).
